NS1 inh: qHTS Assay for Inhibitors of Influenza NS1 Protein Function. 0.4% of 270,000 active. Potency, µM (top dose mostly 46.1 µM), inactives show at the top dose activity, positive = more growth; also: potency is read from the fitted curve at half-maximal effect; actives are rising curves; nearly all actives have a fitted effect of over 50% in size
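A cell-based growth assay was used: compounds that relieve NS1-induced slow growth of budding yeast raise OD600. Assay medium was yeast nitrogen base with ammonium sulphate and -URA supplement, pH 6.0, with 2% galactose.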
Cruzain inh Det: qHTS Assay for Promiscuous and Specific Inhibitors of Cruzain (with detergent). Potency, µM, inactives show max response, negative = inhibition, actives largely listed as inhibitors. AID 1478, 2009. 0.43% of 200,000 active. purified cruzain, Z-FR-AMC fluorescence, 0.01% Triton; active = well fitted curve in the direction sought with a large enough effect; inconclusive = small, poorly fitted or top-dose-only effect, or another doubt; inactive = no such curve, though single readings can be large; an effect the other way counts as inactive or inconclusive;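 also: potency is read from the fitted curve at half-maximal effect; plate controls were neutral wells for no effect and buffer without enzyme for full effect; nearly all actives have a fitted effect of over 40% in size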
Target sequence (P25779 123-467 limits assumed): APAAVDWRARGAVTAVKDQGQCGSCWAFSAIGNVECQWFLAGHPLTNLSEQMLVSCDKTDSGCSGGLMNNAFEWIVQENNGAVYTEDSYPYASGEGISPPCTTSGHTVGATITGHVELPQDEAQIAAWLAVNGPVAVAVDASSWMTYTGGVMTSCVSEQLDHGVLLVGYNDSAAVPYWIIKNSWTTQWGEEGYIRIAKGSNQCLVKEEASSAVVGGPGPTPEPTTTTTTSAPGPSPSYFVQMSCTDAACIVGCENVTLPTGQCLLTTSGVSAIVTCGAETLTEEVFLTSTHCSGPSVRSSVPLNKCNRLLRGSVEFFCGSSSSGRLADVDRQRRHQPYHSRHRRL
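Purified cruzain (1.5 nM final) was preincubated with compounds for 15 min at room temperature in 100 mM sodium acetate pH 5.5, 5 mM DTT, 0.01% Triton X-100. Reaction started with 2 uM Z-FR-AMC; AMC fluorescence change over 60 s gave activity.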
Cruzain inh noDet: qHTS Assay for Promiscuous and Specific Inhibitors of Cruzain (without detergent) | purified cruzain, Z-FR-AMC fluorescence, no detergent | Potency, µM, without a hit: max response, negative = inhibition, hits mostly inhibitors | 2.3% of 200,000 active | AID 1476, 2009; active = well fitted curve in the direction sought with a large enough effect; inconclusive = small, poorly fitted or top-dose-only effect, or another doubt; inactive = no such curve, though single readings can be large; an effect the other way counts as inactive or inconclusive;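 also: potency is read from the fitted curve at half-maximal effect; plate controls were enzyme without inhibitor for no effect and buffer without enzyme for full effect; nearly all actives have a fitted effect of over 40% in size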
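Purified cruzain at 1.5 nM, pre-incubated 15 min with compound at room temperature in 100 mM sodium acetate pH 5.5, 5 mM DTT, 0.00005% Triton X-100. Reaction started with 2 uM Z-FR-AMC; AMC fluorescence increase over 60 s gives rate.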
NS1 inh valid: Assay for Inhibitors of Influenza NS1 Protein Function: Hit Validation | influenza NS1 function cell assay, 15-point titration | 1,400 tested, under 10 active | shares compounds with NS1 inh | activity change, negative = inhibition, % at 32.9 µM; also: 0% is about no effect
* = called active by the depositor; ? = inconclusive; / = no result shown. Only a selection was taken, and hits are over-represented in it overall. Unless noted, calls follow the shape of the full dose curve.

SMILES	NS1 inh	Cruzain inh Det	Cruzain inh noDet	NS1 inh valid
CCC(=O)Nc1ccc(Cl)c(NC(=S)NC(=O)c2cc3ccccc3o2)c1	?	-5%	?	5
CCOc1ccc(NC(=O)N2CCOc3ccccc32)cc1	/	-4%	16%	/
CCOC(=O)C1=C(CN2CCN(c3cc(C)ccc3C)CC2)NC(=O)NC1c1ccc(Cl)cc1 (stereo not given)	/	-9%	0%	/
O=C(CNC(=O)c1ccccc1)OCC(=O)c1ccccc1Cl	-3%	/	/	/
CCOc1ccc(-c2cn(-c3ccc(OC)cc3)c(SCC(=O)Nc3ccccc3Cl)n2)cc1	/	0%	?	/
N#CC(=Cc1ccc(O)c(O)c1)C(N)=S	12%	-11%	-22%	/
Cc1cc(C(=O)O)cc(S(=O)(=O)Nc2ccccc2C(=O)NC(C)c2ccccc2)c1C (stereo not given)	7.9µM*	/	/	31
COc1cc(/C=N/NC(=S)N/N=C/c2cc(OC)c(OC)c(OC)c2)cc(OC)c1OC	11µM*	14µM*	?	18
CN(C)C(=O)c1ccc(-c2ccc3ncnc(NCc4ccccc4)c3c2)cc1	/	-6%	9%	/
CCOC(=O)C1=C(CNCc2ccccc2)NC(=O)NC1c1ccc(C)cc1 (stereo not given)	/	-4%	-16%	/
Cc1ccccc1NC(=O)C1CCCN(S(=O)(=O)c2cnc[nH]2)C1 (stereo not given)	14µM*	3%	-2%	3
CC1=C(C(=O)Nc2ccccc2Br)C2(CCC(C)CC2)OC1=O (stereo not given)	/	-3%	-1%	/
Cc1noc(C)c1CSc1nc2sc(C)c(C)c2c(=O)n1-c1ccccc1	-14%	-1%	-13%	/
CC(=O)Nc1c2c(nn1-c1ccc(C)cc1)CSC2	7%	/	/	/
Cc1c(NC(=O)c2ccc(N3CCCC3)c([N+](=O)[O-])c2)cccc1-c1nc2ccccc2s1	2µM*	-7%	7.9µM*	11
COc1ccc(C2C(C(=O)c3sc(C)nc3C)=C(O)C(=O)N2CCCn2ccnc2)cc1OC (stereo not given)	1.8µM*	0%	4%	-6
COc1ccc(-c2ccc([C@H]3[C@H]4C=CC[C@@H](C)[C@@H]4C(=O)N3Cc3ccccc3)c(F)c2)cc1C	?	/	/	-6
CC(C)(CN)CN	0%	1%	10%	/
CCOc1ccc(CCNC(=O)c2cc3c(=O)oc4ccc(C)cc4c3s2)cc1OCC	/	1%	0%	/
O=P(O)(OP(=O)(O)c1ccccc1)c1ccccc1 (tested in a mixture with another compound)	-4%	2%	-5%	/
CC(=O)c1c(C)oc2ccc(NS(=O)(=O)c3ccc(C(C)C)cc3)cc12	/	-10%	8%	/
Cc1ccccc1NC(=O)N1CCCC1C(=O)NCc1cccs1 (stereo not given)	2%	1%	0%	/
Cc1ccccc1C1CC(=O)Oc2cc(C)c(Br)c(C)c21 (stereo not given)	/	-4%	2%	/
Cc1nn(C)c(C)c1CCC(=O)N1CCCC(N2CCN(c3ccc(F)cc3)CC2)C1 (stereo not given)	?	/	/	-9
O=C(NCc1ccccc1Br)c1ccc2c(c1)nc1n2CCOC1	/	2%	14%	/
SMILES	NS1 inh	Cruzain inh Det	Cruzain inh noDet	NS1 inh valid
O=C(N/N=C/c1cc2ccccc2[nH]1)c1ccccc1Cl	?	/	/	-11
O=C1N=C(N2CCN(c3ccccc3)CC2)SC1Cc1ccccc1 (stereo not given)	-7%	-26%	-7%	/
COc1ccc(Cn2c(CCC(=O)NCc3ccc(Cl)cc3)nc3cccnc32)cc1	/	-2%	34%	/
COc1ccc(COc2ccc3c(C)cc(=O)oc3c2)cc1	-3%	/	/	/
COc1ccc2[nH]c3c(c2c1)CCNC3	18µM*	5%	12%	13
Cc1ccc(NC(=O)CC2Oc3ccccc3NC2=O)cc1C (stereo not given)	/	-2%	-21%	/
COc1ccccc1/C=N/NC(=O)c1nnn(-c2nonc2N)c1-c1cccs1	2.2µM*	/	/	19
CCCCCCCC/C=C\CCCCCCCCOC[C@H](COP(=O)([O-])OCC[N+](C)(C)C)OC(C)=O	/	-2%	?	/
CCN(CC)S(=O)(=O)c1cccc(C(=O)Nc2cc3oc4ccccc4c3cc2OC)c1	0%	-5%	?	/
Oc1ccc2ccccc2c1-c1sc(Nc2ccccc2)n[n+]1-c1ccc(F)cc1	?	/	/	-26
COc1ccc(-n2c(SCC(=O)Nc3ccc4c(c3)OCO4)nc3ccccc3c2=O)cc1	22µM*	1%	?	18
COc1cccc2c1OCC/C2=N\NC(=O)COc1ccc(C)cc1	?	3%	-16%	-28
CCN(C(=O)CCS(=O)(=O)c1cc2[nH]c(=O)c(=O)[nH]c2cc1C)c1ccccc1	/	-4%	-4%	/
Cc1c(C(=O)O)oc2ccc(S(=O)(=O)NCCC3=CCCCC3)cc12	10µM*	-2%	-18%	17
Cc1ccc2c(c1)C(c1ccccc1)N(C(=O)C(C)C)CC(=O)N2 (stereo not given)	?	3%	5%	29
O=C(COC(=O)c1sc2ccccc2c1Cl)Nc1ncc(Cl)cc1Cl	11%	-5%	?	/
COc1ccc(/C(C)=N\NS(C)(=O)=O)c(OC)c1	?	-1%	-4%	-3
COc1ccc(-n2nc(C(=O)N(C)C)nc2-c2ccccc2)cc1	?	/	/	16
CCOc1ccc(-c2nc3c(c(SCC(=O)N4CCCCC4)n2)Cc2cccc(OC)c2O3)cc1	/	-1%	-1%	/
O=C(NCC1CCN(Cc2ccc(F)cc2)CC1)c1cc2ccc3cccnc3c2[nH]1	/	-2%	-19%	/
COc1cccc(NC(=O)CSc2nc(C)c(Cc3ccccc3)c(=O)[nH]2)c1	/	-5%	-9%	/
CSc1ccc(Cl)c(C(=O)OCC(=O)NCc2ccco2)c1	-31%	-22%	3%	/
Cc1ccc(S(=O)(=O)c2nc(-c3ccccc3F)oc2NCc2ccccc2)cc1	/	-2%	0%	/
COc1ccc(/C=N/NS(=O)(=O)c2ccccc2)cc1OC(=O)c1ccc(C)cc1	8.9µM*	0%	?	-5
COc1ccc(Cn2c(NCC(C)C)nc3c2c(=O)n(C)c(=O)n3C)cc1	/	-3%	-8%	/
SMILES	NS1 inh	Cruzain inh Det	Cruzain inh noDet	NS1 inh valid
Cc1ccc(C(=O)NCC(=O)OCC(=O)c2ccc3c(c2)NC(=O)CO3)cc1C	-1%	/	/	/
CCC(C(=O)Nc1ccc(C(=O)O)cc1NC(=O)C(CC)c1ccccc1)c1ccccc1 (stereo not given)	11µM*	/	/	6
N=C(N)CCNC(=O)[C@@H]1CCC(N)=N1	-1%	3%	7%	/
CCSc1nc(-c2ccc(OC)cc2)cc(-c2ccccc2)c1C#N	3%	-1%	-14%	/
COc1ccccc1/C=C1/C(=O)N(c2cc(C)cc(C)c2)C(c2cccc([N+](=O)[O-])c2)S1(=O)=O (stereo not given)	18%	-2%	-22%	/
O=[N+]([O-])c1ccc(N/N=C/c2cn(-c3ccccc3)nc2-c2ccccc2)cc1	?	4%	?	1
CN(C)S(=O)(=O)c1ccc(C(=O)NCc2ccc3[nH]c4c(c3c2)CCCC4)cc1	16µM*	-6%	?	11
CC12CCC(C(=O)N(CSC(=S)N/N=C\c3ccccc3)C1=O)C2(C)C (stereo not given)	?	-3%	-1%	/
CCC/C(=N/NC(=O)c1ccc2c(c1)OCO2)c1cccs1	?	-8%	-16%	-15

From PubChem
